Measured values published in PubChem BioAssay.
Activity calls are given as the source filed them. No rule for the calls is given here.

Biological target: L-lactate dehydrogenase (Plasmodium falciparum (isolate CDC / Honduras)) (UniProt Q27743)
Test: PfLDH activity inhibition – cell lysate, 3D7 strain, counter-screen for P. falciparum growth inhibition project (AID 2304);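 also: 0% = vehicle and 100% = reference inhibitor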
Conditions: P. falciparum 3D7 crude extract, LDH APAD/NBT absorbance; at 2 µM; active compounds read high

L-lactate dehydrogenase (Plasmodium falciparum (isolate CDC / Honduras)), sequence (Q27743 whole entry, looked up): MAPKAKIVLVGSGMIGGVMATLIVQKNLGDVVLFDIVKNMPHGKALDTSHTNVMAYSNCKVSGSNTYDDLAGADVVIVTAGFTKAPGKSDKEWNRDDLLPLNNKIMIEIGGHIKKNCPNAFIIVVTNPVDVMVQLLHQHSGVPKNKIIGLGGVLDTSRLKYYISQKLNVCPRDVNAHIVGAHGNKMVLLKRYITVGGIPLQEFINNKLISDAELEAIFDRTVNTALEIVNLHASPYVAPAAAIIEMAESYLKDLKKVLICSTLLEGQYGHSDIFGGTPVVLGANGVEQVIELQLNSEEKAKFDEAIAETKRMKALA

| Compound | inhibition |
| --- | --- |
| CN1CCN(Cc2ccc(-c3cccc(-c4nc5ccccc5[nH]4)c3)cc2)CC1 | 3% (inactive) |
| CNCCCNCc1ccc(-c2ccc(F)c(Cl)c2)o1 | 0% (inactive) |
| Cc1ccc2nc(-c3cc(-c4ccc(OCc5ccccc5)cc4)cnc3N)[nH]c2c1 | 1% (inactive) |
| O=C(Nc1ccc(OC2CCN(Cc3ccccc3)C2)c(Cl)c1)c1ccc(F)cc1 (centres undefined) | 7% (inactive) |
| Nc1nc2c(c(=O)[nH]1)CN(S(=O)(=O)c1ccc(C(=O)N[C@@H](CCC(=O)O)C(=O)O)cc1)CC2 | 6% (inactive) |
| CCc1cn2c3c(cc(C(=O)N[C@@H](Cc4ccccc4)[C@H](O)CNCC(C)C)cc13)N(C)S(=O)(=O)CC2 | -6% (inactive) |
| CCN1CCC(N2CCC(C(=O)Nc3cccc(-c4cccc(Cl)c4)c3)CC2)CC1 | -1% (inactive) |
| O=C(Nc1cccc(-c2ccc(-c3nc4ccccc4[nH]3)cc2)c1)c1cnn2cccnc12 | -3% (inactive) |
| COc1ccc2nc3cc(Cl)ccc3c(NCCCCN)c2c1 | 7% (inactive) |
| COc1ccc(CNc2nc(NCCc3ccccc3)c3cc(OC)c(OC)cc3n2)cc1OC | 3% (inactive) |
| Cc1ccc(F)c(C(=O)Nc2cccc(-c3nn4ccccc4c3-c3ccnc(Nc4cccc(F)c4)n3)c2)c1F | 6% (inactive) |
| CN(C)CCNC(=O)N1CCCN(c2ncnc3cc(-c4ccc(Cl)cc4)sc23)CC1 | 4% (inactive) |
| CCCC(C)Nc1nc(C)cc(N[C@@H](Cc2ccccc2)C(=O)NCCOc2ccccc2)n1 (some centres undefined) | -1% (inactive) |
| CCCc1cn2c3c(cc(C(=O)N[C@@H](Cc4ccccc4)[C@H](O)CNC4CCCCC4)cc13)N(C)S(=O)(=O)CC2 | -2% (inactive) |
